Source: PubChem BioAssay AID1159580 (chemical genetic matrix, 2015)
Screen size: about 5,500 compounds; about 2,000 (36%) were called active. About 18% were inconclusive and are not listed. No stated cut-off is given here; in the data, active means normalized growth mostly below about 0.91 (no sharp cut-off); inconclusive means no clear call, values can overlap the other calls; inactive means mostly above about 0.92. This is one part of the list.

Test: chemical genetic growth profiling, strain panel (AID 1159580);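 further: tested at 20 µM; growth read once vehicle control cultures reached saturation at 30 °C; 1 = growth at the plate median or of vehicle wells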
Conditions: growth OD

Measured: normalized growth

OC1=Cc2c(O)cc(O)cc2OC1(O)c1ccc(O)c(O)c1 (stereo not drawn)
inactive: S. cerevisiae deletion strains, locus YBR021W, strain FUR4, stronger effect = lower value 1.06 | S. cerevisiae deletion strains, locus YBR229C, strain ROT2, stronger effect = lower value 1 | S. cerevisiae deletion strains, locus YCL029C, strain bik1, stronger effect = lower value 0.997 | S. cerevisiae deletion strains, locus YDL035C, strain GPR1, stronger effect = lower value 1.02 | S. cerevisiae deletion strains, locus YDL074C, strain BRE1, stronger effect = lower value 0.962 | S. cerevisiae deletion strains, locus YDL101C, strain DUN1, stronger effect = lower value 0.99 | S. cerevisiae deletion strains, locus YDL134C, strain PPH21, stronger effect = lower value 0.975 | S. cerevisiae deletion strains, locus YDL185W, strain tfp1, stronger effect = lower value 0.96 | S. cerevisiae deletion strains, locus YDL192W, strain arf1, stronger effect = lower value 1 | S. cerevisiae deletion strains, locus YDR101C, strain arx1, stronger effect = lower value 1.03 | S. cerevisiae deletion strains, locus YDR162C, strain NBP2, stronger effect = lower value 0.956 | S. cerevisiae deletion strains, locus YDR318W, strain mcm21, stronger effect = lower value 1 | S. cerevisiae deletion strains, locus YDR388W, stronger effect = lower value 0.994 | S. cerevisiae deletion strains, locus YDR502C, strain sam2, stronger effect = lower value 1.01 | S. cerevisiae deletion strains, locus YER110C, stronger effect = lower value 0.993 | S. cerevisiae deletion strains, locus YER155C, strain BEM2, stronger effect = lower value 1.02 | S. cerevisiae deletion strains, locus YER167W, strain BCK2, stronger effect = lower value 1.01 | S. cerevisiae deletion strains, locus YGL078C, strain dbp3, stronger effect = lower value 0.972 | S. cerevisiae deletion strains, locus YGL086W, strain mad1, stronger effect = lower value 0.997 | S. cerevisiae deletion strains, locus YGL248W, strain PDE1, stronger effect = lower value 0.979 | S. cerevisiae deletion strains, locus YGR078C, strain PAC10, stronger effect = lower value 0.962 | S. cerevisiae deletion strains, locus YGR135W, strain pre9, stronger effect = lower value 0.972 | S. cerevisiae deletion strains, locus YGR252W, strain gcn5, stronger effect = lower value 1.1 | S. cerevisiae deletion strains, locus YHR030C, strain SLT2, stronger effect = lower value 0.984 | S. cerevisiae deletion strains, locus YHR079C, strain IRE1 (second series), stronger effect = lower value 0.995 | S. cerevisiae deletion strains, locus YHR094C, strain hxt1, stronger effect = lower value 0.995 | S. cerevisiae deletion strains, locus YHR129C, strain ARP1, stronger effect = lower value 0.985 | S. cerevisiae deletion strains, locus YHR200W, strain rpn10, stronger effect = lower value 0.997 | S. cerevisiae deletion strains, locus YIL066C, strain RNR3, stronger effect = lower value 0.991 | S. cerevisiae deletion strains, locus YIL073C, strain SPO22, stronger effect = lower value 0.972 | S. cerevisiae deletion strains, locus YIL125W, strain kgd1, stronger effect = lower value 0.989 | S. cerevisiae deletion strains, locus YIR030C, strain dcg1, stronger effect = lower value 0.989 | S. cerevisiae deletion strains, locus YJL095W, strain BCK1, stronger effect = lower value 0.965 | S. cerevisiae deletion strains, locus YJL134W, strain LCB3, stronger effect = lower value 0.997 | S. cerevisiae deletion strains, locus YJL168C, strain set2, stronger effect = lower value 0.991 | S. cerevisiae deletion strains, locus YJL187C, strain SWE1 (second series), stronger effect = lower value 0.966 | S. cerevisiae deletion strains, locus YKL009W, strain mrt4, stronger effect = lower value 0.997 | S. cerevisiae deletion strains, locus YKL068W, stronger effect = lower value 0.981 | S. cerevisiae deletion strains, locus YKL085W, strain MDH1 (second series), stronger effect = lower value 0.986 | S. cerevisiae deletion strains, locus YKL085W, strain MDH1, stronger effect = lower value 0.986 | S. cerevisiae deletion strains, locus YKL190W, strain CNB1, stronger effect = lower value 0.992 | S. cerevisiae deletion strains, locus YKR001C, strain vps1, stronger effect = lower value 1 | S. cerevisiae deletion strains, locus YLR039C, strain RIC1, stronger effect = lower value 1 | S. cerevisiae deletion strains, locus YLR058C, strain SHM2, stronger effect = lower value 0.984 | S. cerevisiae deletion strains, locus YLR102C, strain apc9, stronger effect = lower value 0.993 | S. cerevisiae deletion strains, locus YLR268W, strain sec22, stronger effect = lower value 1.02 | S. cerevisiae deletion strains, locus YLR342W, strain FKS1 (second series), stronger effect = lower value 0.935 | S. cerevisiae deletion strains, locus YLR371W, strain rom2, stronger effect = lower value 0.975 | S. cerevisiae deletion strains, locus YLR418C, strain cdc73, stronger effect = lower value 1.02 | S. cerevisiae deletion strains, locus YML016C, strain PPZ1, stronger effect = lower value 0.972 | S. cerevisiae deletion strains, locus YML032C, strain rad52, stronger effect = lower value 1.02 | S. cerevisiae deletion strains, locus YML124C, strain tub3, stronger effect = lower value 1 | S. cerevisiae deletion strains, locus YMR078C, strain ctf18, stronger effect = lower value 0.99 | S. cerevisiae deletion strains, locus YMR223W, strain ubp8, stronger effect = lower value 0.987 | S. cerevisiae deletion strains, locus YMR307W, strain GAS1, stronger effect = lower value 0.971 | S. cerevisiae deletion strains, locus YNL067W, strain RPL9B, stronger effect = lower value 0.967 | S. cerevisiae deletion strains, locus YNL153C, strain GIM3, stronger effect = lower value 0.964 | S. cerevisiae deletion strains, locus YNL233W, strain BNI4, stronger effect = lower value 0.998 | S. cerevisiae deletion strains, locus YNL250W, strain rad50, stronger effect = lower value 0.97 | S. cerevisiae deletion strains, locus YNL271C, strain bni1, stronger effect = lower value 0.978 | S. cerevisiae deletion strains, locus YNL298W, strain CLA4, stronger effect = lower value 0.986 | S. cerevisiae deletion strains, locus YNL307C, strain MCK1, stronger effect = lower value 0.999 | S. cerevisiae deletion strains, locus YNR052C, strain pop2, stronger effect = lower value 0.981 | S. cerevisiae deletion strains, locus YOL006C, strain TOP1, stronger effect = lower value 0.945 | S. cerevisiae deletion strains, locus YOL012C, strain htz1 0.48 | S. cerevisiae deletion strains, locus YOL147C, strain pex11, stronger effect = lower value 1.01 | S. cerevisiae deletion strains, locus YOR061W, strain CKA2, stronger effect = lower value 0.987 | S. cerevisiae deletion strains, locus YOR069W, strain VPS5, stronger effect = lower value 0.988 | S. cerevisiae deletion strains, locus YOR136W, strain idh2, stronger effect = lower value 1 | S. cerevisiae deletion strains, locus YOR144C, strain elg1, stronger effect = lower value 0.996 | S. cerevisiae deletion strains, locus YOR184W, strain ser1, stronger effect = lower value 1.05 | S. cerevisiae deletion strains, locus YOR316C, strain cot1, stronger effect = lower value 0.984 | S. cerevisiae deletion strains, locus YPR119W, strain clb2, stronger effect = lower value 0.995 | S. cerevisiae deletion strains, locus YPR141C, strain kar3, stronger effect = lower value 0.974 | S. cerevisiae deletion strains, locus YPR163C, strain tif3, stronger effect = lower value 0.999 | S. cerevisiae deletion strains, locus YPR167C, strain met16, stronger effect = lower value 0.999 | S. cerevisiae deletion strains, strain wtn01, stronger effect = lower value 1.01 | S. cerevisiae strains, strain wild type, stronger effect = lower value 0.998
